# Exocytosis inh: LAMP-1 surface exposure blockers, TALL-104 cells – cell-based, flow cytometry, MLPCN library, primary screen. inhibition, % at 10 µM. AID 651702, 2012. actives 0.66% (n = 360,000). TALL-104 LAMP-1 surface exposure; cells stimulated with thapsigargin and PMA;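 active = inhibition above about 55%, limit read from the data; inconclusive = no clear call, values can overlap the other calls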
# beta cell repl: inducers of MIN6 beta-cell proliferation, primary screen, ATP luminescence, uHTS | MIN6 cells proliferation, ATPlite luminescence, 48 h; cells starved in 0.2% serum; 100% = growth in 10% serum | proliferation, % at 10 µM | actives 0.29% (n = 330,000) | AID 2380, 2010;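 active = compounds whose signal lies at least 3.5 SD above the mean of all wells on their plate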;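 note: 0% = DMSO-treated cells in low-serum medium and 100% = 10% serum control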
# ALR H2O2 inh: inhibitors of human ALR sulfhydryl oxidase, primary screen, biochemical, H2O2 detection, HRP-luminol luminescence, single point; FAD-linked sulfhydryl oxidase ALR (Homo sapiens), P55789; purified ALR, DTT oxidation; inhibition, % (no concentration beside the values); actives 3.8% (n = 290,000); AID 485317, 2010;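 active = mean replicate inhibition above about 79%, with every replicate also reaching it, limit read from the data; inconclusive = only one of the two criteria met; inactive = mean below limit and not every replicate reaching it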
# Target sequence (P55789 whole entry, looked up): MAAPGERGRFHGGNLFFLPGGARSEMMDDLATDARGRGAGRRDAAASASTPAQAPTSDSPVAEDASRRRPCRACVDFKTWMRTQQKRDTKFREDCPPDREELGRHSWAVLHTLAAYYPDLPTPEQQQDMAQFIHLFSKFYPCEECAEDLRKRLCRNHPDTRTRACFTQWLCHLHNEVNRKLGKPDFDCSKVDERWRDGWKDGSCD
# SMARCA2 act: SMARCA2 (BRM) function activators, primary screen, cell-based, luminescence, high throughput. MG213 cells, MMTV-luciferase reporter, dexamethasone, overnight. activation, % at 9.1 µM. actives 1% (n = 370,000). AID 652017, 2013; in the data active = activation above about 7.8%;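 note: 0% = vehicle wells and 100% = reference activator wells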
# JMJD2C inh: inhibitors of GASC-1 histone demethylase, primary screen, biochemical, fluorescence, DELFIA europium; Lysine-specific demethylase 4C (Homo sapiens), Q9H3R0; GST-JMJD2C(1-420) H3K9me3 demethylation; inhibition, % at 2.35 µM; actives 0.069% (n = 330,000);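 active = more than half of a compound's replicate wells show inhibition beyond 50%, single wells judged on their own value; inconclusive = some, but no more than half, of replicates pass 50% inhibition; inactive = no replicate passes 50% inhibition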;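 note: signal counts dimethyl H3K9 product captured on neutravidin plate; 0% = median of DMSO wells and 100% = 0.3 times that DMSO median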
# Target sequence (Q9H3R0 1-420 limits assumed): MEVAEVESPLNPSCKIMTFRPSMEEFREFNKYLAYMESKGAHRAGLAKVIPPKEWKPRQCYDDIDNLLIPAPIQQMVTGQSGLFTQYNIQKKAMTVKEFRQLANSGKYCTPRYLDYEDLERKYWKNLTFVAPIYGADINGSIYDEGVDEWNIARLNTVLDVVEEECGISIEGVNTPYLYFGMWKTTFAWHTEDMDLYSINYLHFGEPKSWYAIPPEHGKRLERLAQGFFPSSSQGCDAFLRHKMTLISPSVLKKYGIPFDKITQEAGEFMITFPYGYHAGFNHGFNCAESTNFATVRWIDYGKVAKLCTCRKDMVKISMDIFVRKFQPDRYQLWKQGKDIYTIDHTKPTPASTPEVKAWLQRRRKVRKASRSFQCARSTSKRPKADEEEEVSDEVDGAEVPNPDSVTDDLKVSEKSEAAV
# M18AAP inhibitor: PfM18AAP inhibitors, malaria aminopeptidase, primary screen, biochemical, QFRET, recombinant enzyme; inhibition, % at 7.35 µM; actives 1.2% (n = 290,000); H-Glu-NHMec fluorogenic cleavage; M18 aspartyl aminopeptidase (Plasmodium falciparum 3D7);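 active = inhibition above the campaign mean inhibition over all tested compounds plus 3 SD, cut at about 28% in these data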;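 note: 0% = plate median of test compound wells and 100% = 2 mM ZnCl2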
# Numbers without * were called inactive; ? = inconclusive; · = no result shown. Most compounds without a hit are left out; they make up all but 5.4% or so of the library.
SMILES,Exocytosis inh,beta cell repl,ALR H2O2 inh,SMARCA2 act,JMJD2C inh,M18AAP inhibitor
C(=C\c1ccccc1)/CSc1nnc(COc2ccccc2)n1Cc1ccco1,·,·,·,-2,·,·
Nc1oc2ccccc2c1C(=O)Cc1ccccc1O[C@@H]1O[C@H](CO)[C@@H](O)[C@H](O)[C@H]1O,2,-5,90*,-1,?,·
Cn1nc(-c2ccc(Cl)cc2)c2cc(C(=O)NCCN3CCOCC3)sc21,-6,-5,93*,1,-7,-2
CNC(=O)N(O)C1N(/N=C/c2cccs2)C(=S)SC1(C)C (configuration not stated),-3,-1,-5,-5,-10,-1
Clc1ccc(-c2nnc(-c3ccccc3)c(-c3ccccc3)n2)cc1,-15,-3,5,-5,-3,-7
N#C/C(=C\c1ccco1)C(=O)Nn1cnnc1,0,1,·,-3,14,32*
COc1ccc(N2CCN(C(=O)CCCCCn3c(=O)[nH]c4ccsc4c3=O)CC2)cc1,0,-3,69,-3,-39,-1
COc1ccc(Cc2c(O)nc(SCC(=O)NC(C)(C)C)[nH]c2=O)cc1,-3,1,84*,0,-14,3
CC(C)C(c1nnnn1C1CCCC1)N1c2ccccc2CC1C (configuration not stated),-3,-3,99*,-4,0,-3
CC(=O)Nc1scc(C)c1-c1nc2ccccc2s1,1,2,-15,-2,6,-7
CCOC(=O)c1[nH]c2ccccc2c1NC(C)=O,4,5,-7,0,-2,·
COC(=O)[C@]12C[C@H](CC(=O)NCCCCc3ccccc3)C(=O)N(Cc3ccco3)C1=C[C@H](COCc1ccccc1)O[C@@H]2C,·,·,·,1,·,·
N#CC1=C(N2CCOCC2)/C(=C\c2ccccc2)CC1,0,0,93*,-3,27,1
Cc1ccc(NC(NC(=O)c2cccnc2)C(Cl)(Cl)Cl)cc1 (configuration not stated),-7,0,99*,1,5,4
COc1cc(C2(c3ccc(O)c(OC)c3)C(=O)Nc3c(C)cc(Br)cc32)ccc1O,3,-3,80*,-2,3,·
CC(/C=C/c1ccco1)=N\NC(=O)CNc1ccc2ccccc2c1,100*,-2,-17,-3,4,3
Cc1nnc(SCC(=O)Nc2ccc(N(C)C)cc2)n(N)c1=O,-1,-4,99*,-3,16,3
C[C@@H]1COc2cccc(N3CCSCC3)c2S(=O)(=O)N1C,·,·,·,4,·,·
O=[N+]([O-])c1ccccc1/C=C/C=N/n1c(-c2ccccc2F)n[nH]c1=S,16,-3,98*,-2,-3,12
Cc1ccccc1OCc1nnc(SCC(=O)Nc2ccc3nc(SCC(=O)NC(C)(C)C)sc3c2)n1C,77*,-4,-5,0,4,-5
CCCc1nc2oc3c(NCCN(C)C)ncnc3c2c2c1CCCC2,-8,-6,0,2,6,5
CC(C)CN1C(=O)c2ccc(C(=O)Nc3ccccc3C(=O)O)cc2C1=O,2,0,81*,5,4,-7
Cc1ccn(CC(=O)N2CCCC(N3CCN(c4cccc(Cl)c4)CC3)C2)n1 (configuration not stated),-2,-3,99*,2,-14,-1
CCNC(=S)NNC(=O)c1csc(CC)c1,4,0,33,2,7,31*
O=C(O)c1ccc(N/N=C/C2=Cc3ccccc3OC2)cc1,5,-3,98*,0,11,6
SMILES,Exocytosis inh,beta cell repl,ALR H2O2 inh,SMARCA2 act,JMJD2C inh,M18AAP inhibitor
CCN(CCCNS(=O)(=O)c1ccc2c(c1)oc(=O)n2C)c1cccc(C)c1,1,0,97*,-1,5,10
O=C(O)c1ccc(CSc2nc3ccc(NC(=O)c4ccccc4C(=O)O)cc3s2)cc1,-1,1,99*,0,-4,1
Cc1ccc(S(=O)(=O)Nc2ccc(Nc3ccccc3)cc2)cc1,-1,-5,99*,-2,-3,-111
CCNc1ccc(Br)cc(C(=O)/C=C/c2c(Cl)cccc2Cl)c1=O,78*,-6,-3,·,-54,18
CC(CCc1ccccc1)NC(=O)CN1CCOc2ccccc21 (configuration not stated),-1,-2,98*,-1,-8,-1
COC(=O)c1cc(C)sc1NC(=O)c1ccco1,0,-3,0,3,5,-13
O=C1c2cccc3cccc(c23)C(=O)C1(O)O,71*,-1,99*,-2,1,·
Cc1cc(CSC(=N)N)c(CSC(=N)N)cc1C,1,-2,99*,-3,-6,-6
CO[C@@H]1[C@H](O)CC[C@]2(O)CN(c3ccc(F)cc3)[C@](C)([C@H](O)CC=C(C)C)[C@@H]12,·,·,·,-1,·,·
Cc1cc(Nc2cccc(F)c2)cc(=O)n1-c1cccc(F)c1,·,·,·,-2,·,·
COCC(=O)N(C[C@H]1[C@H](c2ccccc2)[C@@H](CO)N1C(=O)NC(C)C)C(C)C,·,·,·,-2,·,·
O=C(O)[C@H]1CCCN1S(=O)(=O)c1cccc2cccnc12,-7,-2,·,0,2,·
O=C(N/N=C/c1ccncc1)c1cccc(S(=O)(=O)Nc2ccc(Cl)cc2)c1,1,-3,-4,-2,11,33*
COC(=O)C1CN(Cc2ccc(OC)cc2)CCS(=O)(=O)N1Cc1ccccc1 (configuration not stated),·,·,·,-2,·,·
CC1(C)CC(=O)C(C=NCCc2ccccn2)=C(O)C1,1,0,1,-1,-3,1
CCn1c(COc2ccc(C)cc2)nnc1SCC(=O)c1ccc(-c2ccccc2)cc1,·,·,·,-5,·,·
COc1ccc(CSc2nnc(C)n2N)cc1Br,10,-1,-17,0,26,2
CCOc1ccccc1NC(=O)CSc1nnc(SCc2ccccc2)s1,·,·,·,3,·,·
Cc1ccc2nc(SC(C)C(=O)N3CC(C)OC(C)C3)[nH]c2c1 (configuration not stated),-2,0,-8,-1,?,-2
CC(C)C[C@H](NC(=O)c1ccc(Cl)c(Cl)c1)C(=O)N1CCC[C@H]1C(=O)NCc1ccccc1,·,·,·,0,·,·
CC1(C)OC(c2ccccc2)=C/C(=C/C=N/NC(=O)c2ccncc2)O1,1,-3,98*,-1,-18,-9
CCN(CC)S(=O)(=O)c1cccc(-c2csc(C)n2)c1,0,-3,97*,-1,9,2
Cc1cccc(C(=O)N2CCN=C2SCc2ccc([N+](=O)[O-])cc2)c1,22,-1,99*,-3,-22,1
N#C/C(=C/c1ccc([N+](=O)[O-])cc1)C(=O)Nc1ccccc1O,7,-1,?,7,-5,1
COC(=O)c1cc(NCc2ccccc2F)ccc1N1CCOCC1,-2,-2,99*,-2,0,1

# Screening data (PubChem)
